# Laboratory results published in PubChem BioAssay AID1159580 (chemical genetic matrix, 2015).
# About 2,000 (36%) of roughly 5,500 compounds were called active. Inconclusive results (about 18%) are left out. The list shows a part of the results. Values without a mark were called inactive. Cut-off read from the data, not from the text of the source: active = normalized growth mostly below about 0.91 (no sharp cut-off); inconclusive = no clear call, values can overlap the other calls; inactive = mostly above about 0.92.
# Experiment: chemical genetic growth profiling, strain panel (AID 1159580);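 note: tested at 20 µM; growth read once vehicle control cultures reached saturation at 30 °C; 1 = growth at the plate median or of vehicle wells; lower values mean less growth of the strain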
# Details: S. cerevisiae deletion strains, growth OD
compound,measurement,setting,value
COC(=O)C1=C(C)NC(C)=C(C(=O)OCC(C)C)C1c1ccccc1[N+](=O)[O-] (centres undefined),normalized growth,"locus YAL021C, strain ccr4, active compounds read low",0.0808 (active)
same,normalized growth,"locus YAL026C, strain drs2, active compounds read low",0.216 (active)
same,normalized growth,"locus YAL030W, strain snc1, active compounds read low",0.239 (active)
same,normalized growth,"locus YBL061C, strain skt5, active compounds read low",0.19 (active)
same,normalized growth,"locus YBR009C, strain hhf1, active compounds read low",0.224 (active)
same,normalized growth,"locus YBR023C, strain chs3, active compounds read low",0.176 (active)
same,normalized growth,"locus YBR171W, strain sec66, active compounds read low",0.898
same,normalized growth,"locus YBR231C, strain swc5, active compounds read low",0.212 (active)
same,normalized growth,"locus YBR279W, strain paf1, active compounds read low",0.451 (active)
same,normalized growth,"locus YCL011C, strain gbp2, active compounds read low",0.257 (active)
same,normalized growth,"locus YCL016C, strain dcc1, active compounds read low",0.462 (active)
same,normalized growth,"locus YCL069W, strain vba3, active compounds read low",0.413 (active)
same,normalized growth,"locus YCR088W, strain abp1, active compounds read low",0.39 (active)
same,normalized growth,"locus YDL005C, strain med2, active compounds read low",0.193 (active)
same,normalized growth,"locus YDL040C, strain nat1, active compounds read low",0.953
same,normalized growth,"locus YDR001C, strain nth1, active compounds read low",0.468 (active)
same,normalized growth,"locus YDR069C, strain doa4, active compounds read low",0.0857 (active)
same,normalized growth,"locus YDR137W, strain rgp1, active compounds read low",0.866
same,normalized growth,"locus YDR159W, strain sac3, active compounds read low",0.958
same,normalized growth,"locus YDR195W, strain ref2",1.06
same,normalized growth,"locus YDR297W, strain sur2, active compounds read low",0.167 (active)
same,normalized growth,"locus YDR334W, strain swr1, active compounds read low",0.24 (active)
same,normalized growth,"locus YDR335W, strain msn5, active compounds read low",0.814 (active)
same,normalized growth,"locus YDR392W, strain spt3, active compounds read low",0.122 (active)
same,normalized growth,"locus YEL003W, strain gim4, active compounds read low",0.463 (active)
same,normalized growth,"locus YEL037C, strain rad23, active compounds read low",0.296 (active)
same,normalized growth,"locus YEL061C, strain CIN8 (second series), active compounds read low",0.33 (active)
same,normalized growth,"locus YER015W, strain faa2, active compounds read low",0.177 (active)
same,normalized growth,"locus YER016W, strain bim1, active compounds read low",0.52 (active)
same,normalized growth,"locus YER111C, strain swi4, active compounds read low",0.945
same,normalized growth,"locus YER155C, strain BEM2 (second series), active compounds read low",0.259 (active)
same,normalized growth,"locus YFR010W, strain ubp6, active compounds read low",0.382 (active)
same,normalized growth,"locus YGL167C, strain pmr1, active compounds read low",0.214 (active)
same,normalized growth,"locus YGL173C, strain kem1, active compounds read low",0.098 (active)
same,normalized growth,"locus YGL227W, strain vid30, active compounds read low",0.769 (active)
same,normalized growth,"locus YGL240W, strain doc1, active compounds read low",0.259 (active)
same,normalized growth,"locus YGL253W, strain hxk2, active compounds read low",0.303 (active)
same,normalized growth,"locus YHR013C, strain ard1, active compounds read low",0.209 (active)
same,normalized growth,"locus YHR027C, strain rpn1, active compounds read low",0.164 (active)
same,normalized growth,"locus YHR030C, strain SLT2, active compounds read low",0.472 (active)
same,normalized growth,"locus YHR079C, strain IRE1, active compounds read low",0.385 (active)
same,normalized growth,"locus YHR142W, strain chs7, active compounds read low",0.209 (active)
same,normalized growth,"locus YJL092W, strain hpr5, active compounds read low",0.422 (active)
same,normalized growth,"locus YJL095W, strain BCK1 (second series), active compounds read low",0.112 (active)
same,normalized growth,"locus YJL095W, strain BCK1, active compounds read low",0.35 (active)
same,normalized growth,"locus YJL115W, strain asf1, active compounds read low",0.424 (active)
same,normalized growth,"locus YJL129C, strain trk1, active compounds read low",0.852 (active)
same,normalized growth,"locus YJL154C, strain vps35, active compounds read low",0.344 (active)
same,normalized growth,"locus YJL164C, strain tpk1, active compounds read low",0.16 (active)
same,normalized growth,"locus YJL166W, strain qcr8, active compounds read low",0.177 (active)
same,normalized growth,"locus YJL187C, strain SWE1, active compounds read low",0.206 (active)
same,normalized growth,"locus YJR066W, strain TOR1, active compounds read low",0.57 (active)
same,normalized growth,"locus YKL160W, strain elf1, active compounds read low",0.486 (active)
same,normalized growth,"locus YKR026C, strain gcn3, active compounds read low",0.559 (active)
same,normalized growth,"locus YKR091W, strain srl3, active compounds read low",0.589 (active)
same,normalized growth,"locus YLL001W, strain dnm1, active compounds read low",0.42 (active)
same,normalized growth,"locus YLL026W, active compounds read low",0.333 (active)
same,normalized growth,"locus YLL041C, strain sdh2, active compounds read low",0.279 (active)
same,normalized growth,"locus YLR027C, strain aat2, active compounds read low",0.22 (active)
same,normalized growth,"locus YLR113W, strain HOG1, active compounds read low",0.308 (active)
same,normalized growth,"locus YLR221C, strain rsa3, active compounds read low",0.342 (active)
same,normalized growth,"locus YLR258W, strain gsy2, active compounds read low",0.209 (active)
same,normalized growth,"locus YLR262C, strain YPT6 (second series), active compounds read low",0.114 (active)
same,normalized growth,"locus YLR320W, strain mms22, active compounds read low",0.159 (active)
same,normalized growth,"locus YLR342W, strain FKS1, active compounds read low",0.163 (active)
same,normalized growth,"locus YLR357W, strain rsc2, active compounds read low",0.452 (active)
same,normalized growth,"locus YLR370C, strain arc18, active compounds read low",0.273 (active)
same,normalized growth,"locus YLR384C, strain iki3, active compounds read low",0.75 (active)
same,normalized growth,"locus YML120C, strain ndi1, active compounds read low",0.978
same,normalized growth,"locus YMR058W, strain fet3, active compounds read low",0.0888 (active)
same,normalized growth,"locus YMR125W, strain sto1, active compounds read low",0.462 (active)
same,normalized growth,"locus YMR129W, active compounds read low",0.633 (active)
same,normalized growth,"locus YMR205C, strain PFK2, active compounds read low",0.179 (active)
same,normalized growth,"locus YMR231W, strain pep5, active compounds read low",0.141 (active)
same,normalized growth,"locus YNL071W, strain lat1, active compounds read low",0.194 (active)
same,normalized growth,"locus YNL183C, strain NPR1, active compounds read low",0.561 (active)
same,normalized growth,"locus YNL209W, strain ssb2, active compounds read low",0.111 (active)
same,normalized growth,"locus YNL248C, strain rpa49, active compounds read low",0.488 (active)
same,normalized growth,"locus YNL322C, strain KRE1 (second series), active compounds read low",0.403 (active)
same,normalized growth,"locus YNR049C, strain mso1, active compounds read low",0.551 (active)
same,normalized growth,"locus YOR001W, strain rrp6, active compounds read low",0.952
same,normalized growth,"locus YOR070C, strain gyp1, active compounds read low",0.492 (active)
same,normalized growth,"locus YOR080W, strain dia2, active compounds read low",0.958
same,normalized growth,"locus YOR083W, strain WHI5, active compounds read low",0.43 (active)
same,normalized growth,"locus YOR106W, strain vam3, active compounds read low",0.135 (active)
same,normalized growth,"locus YOR231W, strain MKK1, active compounds read low",0.513 (active)
same,normalized growth,"locus YOR265W, strain rbl2, active compounds read low",0.204 (active)
same,normalized growth,"locus YOR270C, strain vph1, active compounds read low",0.153 (active)
same,normalized growth,"locus YOR290C, strain snf2, active compounds read low",0.912
same,normalized growth,"locus YPL051W, strain arl3, active compounds read low",0.129 (active)
same,normalized growth,"locus YPL078C, strain atp4, active compounds read low",0.94
same,normalized growth,"locus YPL106C, strain sse1, active compounds read low",0.299 (active)
same,normalized growth,"locus YPL240C, strain hsp82, active compounds read low",0.242 (active)
same,normalized growth,"locus YPL256C, strain CLN2, active compounds read low",0.415 (active)
